Reference: publication PMC7862700, “An all-to-all approach to the identification of sequence-specific readers for epigenetic DNA modifications on cytosine”

How the values were obtained:
Test in all cases: DAPPL (digital affinity profiling via proximity ligation, sequencing); 10 mM Tris-HCl pH 7.5, 50 mM NaCl, 1 mM DTT, 4% glycerol, room temperature, 30 min; GST-TFs on glutathione beads, 16-mer random dsDNA library, 0.1% formaldehyde crosslink after washing; high values mean tight binding
Conditions in all cases: protein: recombinant; tags: N-terminal GST; dsDNA, one strand shown
ERF = molecular target: T1, ERF (Homo sapiens, UniProt P50548 1-548)
T1 sequence: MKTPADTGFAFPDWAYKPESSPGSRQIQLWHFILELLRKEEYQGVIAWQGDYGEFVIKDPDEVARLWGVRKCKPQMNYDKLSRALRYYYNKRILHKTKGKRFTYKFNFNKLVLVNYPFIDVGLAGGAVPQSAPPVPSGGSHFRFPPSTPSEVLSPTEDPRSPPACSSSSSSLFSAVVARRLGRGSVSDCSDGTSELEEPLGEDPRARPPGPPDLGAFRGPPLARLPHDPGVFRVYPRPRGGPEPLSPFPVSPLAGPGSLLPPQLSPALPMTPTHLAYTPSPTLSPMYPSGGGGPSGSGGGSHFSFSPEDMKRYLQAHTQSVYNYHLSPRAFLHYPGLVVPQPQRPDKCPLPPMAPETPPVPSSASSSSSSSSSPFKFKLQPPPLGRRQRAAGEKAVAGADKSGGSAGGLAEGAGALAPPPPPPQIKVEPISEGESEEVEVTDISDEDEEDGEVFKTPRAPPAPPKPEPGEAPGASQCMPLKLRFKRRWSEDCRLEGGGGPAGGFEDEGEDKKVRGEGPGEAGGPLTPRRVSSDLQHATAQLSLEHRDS
In short: (§1)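 Sequencing on an Illumina NextSeq500 followed washing, crosslinking with 0.1% formaldehyde, proximity ligation (BsaI/T4 ligase, 1 h, 37 °C) and PCR amplification of pools that had been incubated for 30 min at room temperature with 200 nmole of a random double-stranded 16-mer DNA library in Tris/NaCl/DTT/glycerol buffer. Each pool held DNA-barcoded human transcription factors, expressed in yeast as GST fusions and captured on glutathione beads, plus a tag-only sample. Binding signal is a hexamer's read frequency for a factor divided by its frequency in the tag-only sample.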

ETV3L = molecular target: T2, ETV3L (Homo sapiens, UniProt Q6ZN32 1-361)
T2 sequence: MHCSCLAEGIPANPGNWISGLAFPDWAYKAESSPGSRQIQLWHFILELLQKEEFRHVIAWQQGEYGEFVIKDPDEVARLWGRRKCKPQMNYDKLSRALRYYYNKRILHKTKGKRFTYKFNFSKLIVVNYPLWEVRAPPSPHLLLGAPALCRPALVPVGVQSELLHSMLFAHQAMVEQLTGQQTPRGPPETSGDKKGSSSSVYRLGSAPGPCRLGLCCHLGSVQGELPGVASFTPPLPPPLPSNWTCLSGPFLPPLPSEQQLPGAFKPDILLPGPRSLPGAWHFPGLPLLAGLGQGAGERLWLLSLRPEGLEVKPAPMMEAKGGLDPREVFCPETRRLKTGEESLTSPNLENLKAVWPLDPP
In short: as §1

ETS2 = molecular target: T3, ETS2 (Homo sapiens, UniProt P15036 1-469)
T3 sequence: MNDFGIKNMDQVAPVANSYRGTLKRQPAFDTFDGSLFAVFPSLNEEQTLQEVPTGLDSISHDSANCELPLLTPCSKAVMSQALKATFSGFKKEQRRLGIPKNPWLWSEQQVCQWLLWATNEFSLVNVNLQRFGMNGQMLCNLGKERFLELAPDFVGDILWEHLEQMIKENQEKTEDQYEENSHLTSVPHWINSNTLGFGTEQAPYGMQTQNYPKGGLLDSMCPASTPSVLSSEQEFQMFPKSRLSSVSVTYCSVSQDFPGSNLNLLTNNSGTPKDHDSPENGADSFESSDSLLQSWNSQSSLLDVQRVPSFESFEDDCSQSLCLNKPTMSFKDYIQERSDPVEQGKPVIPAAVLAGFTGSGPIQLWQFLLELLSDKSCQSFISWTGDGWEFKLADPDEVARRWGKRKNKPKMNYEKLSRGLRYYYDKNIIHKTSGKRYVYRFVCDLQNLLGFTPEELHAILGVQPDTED
In short: as §1

SPDEF = molecular target: T4, SPDEF (Homo sapiens, UniProt O95238 1-335)
T4 sequence: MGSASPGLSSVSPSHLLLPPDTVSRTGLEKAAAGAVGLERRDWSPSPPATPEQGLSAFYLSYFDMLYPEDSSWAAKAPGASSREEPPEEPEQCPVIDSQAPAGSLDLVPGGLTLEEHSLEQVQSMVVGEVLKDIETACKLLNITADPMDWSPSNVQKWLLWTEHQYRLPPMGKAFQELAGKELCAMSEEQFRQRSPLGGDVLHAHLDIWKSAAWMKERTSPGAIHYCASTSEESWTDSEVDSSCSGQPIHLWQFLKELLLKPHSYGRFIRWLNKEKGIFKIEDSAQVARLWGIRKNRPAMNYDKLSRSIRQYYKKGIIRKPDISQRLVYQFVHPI
In short: as §1

ETV7 = molecular target: T5, ETV7 (Homo sapiens, UniProt Q9Y603 1-341)
T5 sequence: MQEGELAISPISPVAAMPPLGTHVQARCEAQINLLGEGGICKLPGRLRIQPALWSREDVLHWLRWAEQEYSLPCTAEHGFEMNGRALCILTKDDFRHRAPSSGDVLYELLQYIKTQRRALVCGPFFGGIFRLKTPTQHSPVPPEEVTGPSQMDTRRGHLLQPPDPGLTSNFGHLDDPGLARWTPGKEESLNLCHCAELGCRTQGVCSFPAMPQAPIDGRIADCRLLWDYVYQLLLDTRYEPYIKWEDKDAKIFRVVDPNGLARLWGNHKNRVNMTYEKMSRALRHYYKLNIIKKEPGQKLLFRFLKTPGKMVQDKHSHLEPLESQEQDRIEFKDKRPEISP
In short: as §1

ELF5 = molecular target: T6, ELF5 (Homo sapiens, UniProt Q9UKW6-2 1-255)
T6 sequence: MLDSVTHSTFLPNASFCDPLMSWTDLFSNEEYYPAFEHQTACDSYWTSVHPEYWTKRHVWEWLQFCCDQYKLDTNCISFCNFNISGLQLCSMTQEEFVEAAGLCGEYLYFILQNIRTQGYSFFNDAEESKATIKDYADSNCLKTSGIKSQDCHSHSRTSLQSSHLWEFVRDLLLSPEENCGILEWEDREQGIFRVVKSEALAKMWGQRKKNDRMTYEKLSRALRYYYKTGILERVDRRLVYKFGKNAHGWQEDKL
In short: as §1

ETV3 = molecular target: T7, ETV3 (Homo sapiens, UniProt P41162-2 1-143)
T7 sequence: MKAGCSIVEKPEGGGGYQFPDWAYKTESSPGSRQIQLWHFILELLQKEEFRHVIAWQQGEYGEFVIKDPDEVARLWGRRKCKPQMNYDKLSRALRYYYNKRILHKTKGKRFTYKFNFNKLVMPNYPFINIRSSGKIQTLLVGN
In short: as §1

ETV6 = ETV6 (Homo sapiens, UniProt P41212 1-452)
In short: as §1

ETV6, sequence (P41212 whole entry): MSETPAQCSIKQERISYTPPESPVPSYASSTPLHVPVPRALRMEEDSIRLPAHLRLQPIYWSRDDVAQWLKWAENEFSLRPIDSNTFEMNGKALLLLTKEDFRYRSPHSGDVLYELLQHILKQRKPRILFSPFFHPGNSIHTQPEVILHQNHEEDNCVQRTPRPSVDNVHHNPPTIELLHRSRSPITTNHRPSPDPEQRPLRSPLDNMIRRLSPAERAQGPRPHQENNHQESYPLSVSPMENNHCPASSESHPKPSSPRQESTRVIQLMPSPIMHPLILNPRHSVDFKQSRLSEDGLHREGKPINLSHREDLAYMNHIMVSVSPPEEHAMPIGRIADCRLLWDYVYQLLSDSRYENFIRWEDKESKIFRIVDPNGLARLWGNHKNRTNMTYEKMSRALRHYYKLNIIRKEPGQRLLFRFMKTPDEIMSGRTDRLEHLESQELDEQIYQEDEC

Row | Sequence | binding signal (ERF) | binding signal (ETV3L) | binding signal (ETS2) | binding signal (SPDEF) | binding signal (ETV7) | binding signal (ELF5) | binding signal (ETV3) | binding signal (ETV6)
1 | CTGGTT | 1.2 fold enrichment (6-mer frequency, TF over GST control) | 1.35 fold enrichment (6-mer frequency, TF over GST control) | 1.29 fold enrichment (6-mer frequency, TF over GST control) | 1.39 fold enrichment (6-mer frequency, TF over GST control) | 1.28 fold enrichment (6-mer frequency, TF over GST control) | 1.38 fold enrichment (6-mer frequency, TF over GST control) | 1.45 fold enrichment (6-mer frequency, TF over GST control) | 1.32 fold enrichment (6-mer frequency, TF over GST control)
2 | TTGAAA | 1.13 fold enrichment (6-mer frequency, TF over GST control) | 1.23 fold enrichment (6-mer frequency, TF over GST control) | 1.24 fold enrichment (6-mer frequency, TF over GST control) | 1.07 fold enrichment (6-mer frequency, TF over GST control) | 1.19 fold enrichment (6-mer frequency, TF over GST control) | 1.03 fold enrichment (6-mer frequency, TF over GST control) | 1.17 fold enrichment (6-mer frequency, TF over GST control) | 1.09 fold enrichment (6-mer frequency, TF over GST control)
3 | AATGAT | 1.18 fold enrichment (6-mer frequency, TF over GST control) | 1.24 fold enrichment (6-mer frequency, TF over GST control) | 1.12 fold enrichment (6-mer frequency, TF over GST control) | 1.13 fold enrichment (6-mer frequency, TF over GST control) | 1.2 fold enrichment (6-mer frequency, TF over GST control) | 1.06 fold enrichment (6-mer frequency, TF over GST control) | 1.21 fold enrichment (6-mer frequency, TF over GST control) | 1.24 fold enrichment (6-mer frequency, TF over GST control)
4 | TTTGCA | 1.13 fold enrichment (6-mer frequency, TF over GST control) | 1.31 fold enrichment (6-mer frequency, TF over GST control) | 1.14 fold enrichment (6-mer frequency, TF over GST control) | 1.23 fold enrichment (6-mer frequency, TF over GST control) | 1.21 fold enrichment (6-mer frequency, TF over GST control) | 1.24 fold enrichment (6-mer frequency, TF over GST control) | 1.26 fold enrichment (6-mer frequency, TF over GST control) | 1.32 fold enrichment (6-mer frequency, TF over GST control)
5 | TCTCTA | 1.24 fold enrichment (6-mer frequency, TF over GST control) | 1.29 fold enrichment (6-mer frequency, TF over GST control) | 1.22 fold enrichment (6-mer frequency, TF over GST control) | 1.24 fold enrichment (6-mer frequency, TF over GST control) | 1.34 fold enrichment (6-mer frequency, TF over GST control) | 1.21 fold enrichment (6-mer frequency, TF over GST control) | 1.3 fold enrichment (6-mer frequency, TF over GST control) | 1.21 fold enrichment (6-mer frequency, TF over GST control)
6 | CTTAGA | 1.18 fold enrichment (6-mer frequency, TF over GST control) | 1.17 fold enrichment (6-mer frequency, TF over GST control) | 1.06 fold enrichment (6-mer frequency, TF over GST control) | 1.16 fold enrichment (6-mer frequency, TF over GST control) | 1.07 fold enrichment (6-mer frequency, TF over GST control) | 1.04 fold enrichment (6-mer frequency, TF over GST control) | 1.07 fold enrichment (6-mer frequency, TF over GST control) | 1.11 fold enrichment (6-mer frequency, TF over GST control)
